In the library only some 2.1% were active in any assay of this set; here they are far more common.
CHT allo act – CHT positive allosteric modulators, primary screen, cell-based, membrane potential dye, choline EC20; B-score at 10 µM; 310,000 compounds, 0.49% hits; High affinity choline transporter 1 (Homo sapiens), Q9GZV3; CHT-expressing cells; hits give high values; LV-AA mutant CHT in HEK293 cells;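 active means initial fluorescence not abnormally high and integrated response B-score, plate-corrected, over 3 SD above library mean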
CHT inh – inhibitors of human choline transporter CHT | CHT-expressing cells, membrane potential dye, choline response; hits give low values | AID 488975, 2010 | 310,000 compounds, 0.86% hits | B-score at 10 µM;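 active means B-score over 3 SD under the library average, and starting fluorescence ratio not unusually high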;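 further: choline stimulus applied at its EC90 after an EC20 pre-addition; B-score computed on integrated fluorescence ratio after choline addition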
EP2 antag – human EP2 receptor antagonists, primary screen, TR-FRET cAMP, C6 glioma cells | C6 glioma cells expressing human EP2; cells stimulated with saturating PGE2 | inhibition, % at 25 µM | 260,000 compounds, 0.52% hits;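 active means percent inhibition above 40 after rounding to a whole number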;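 further: rat C6 glioma host cells with rolipram phosphodiesterase inhibitor present; the protocol text gives 20 µM as final concentration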
Target sequence (P43116 whole entry, looked up): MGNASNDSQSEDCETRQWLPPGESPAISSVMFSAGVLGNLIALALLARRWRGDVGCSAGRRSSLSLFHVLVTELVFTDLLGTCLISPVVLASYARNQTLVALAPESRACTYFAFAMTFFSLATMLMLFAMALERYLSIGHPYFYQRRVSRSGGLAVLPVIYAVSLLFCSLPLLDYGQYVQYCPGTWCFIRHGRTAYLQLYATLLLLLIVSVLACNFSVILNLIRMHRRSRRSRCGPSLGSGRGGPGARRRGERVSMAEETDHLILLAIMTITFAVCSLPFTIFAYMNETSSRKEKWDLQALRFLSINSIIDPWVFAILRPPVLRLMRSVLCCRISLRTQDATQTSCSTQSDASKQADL
EP2 modulator – EP2 receptor modulators, cAMP readout, primary screen, cell-based, HTRF cAMP, PGE2 stimulation; Prostaglandin E2 receptor EP2 subtype (Homo sapiens), P43116; EP2-expressing cells, cAMP HTRF FRET, PGE2 co-stimulation; induction, % at 25 µM; 260,000 compounds, 0.83% hits; AID 940, 2007;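 active means compounds whose cAMP rise, as percent of the full-agonist control response, exceeds 60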;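 further: rat C6 glioma line stably carrying human EP2 under a CMV promoter; the protocol text gives 20 µM as final concentration; 100% = response of wells given 1 µM PGE2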
CHT act confirm – CHT activators, confirmation, cell-based, membrane potential dye, duplicate | AID 504833, 2011 | shares compounds with CHT allo act | 2,500 compounds, 91% hits | CHT-expressing cells, membrane potential dye fluorescence (FDSS); % of choline EC20–EC90 response window; HEK293 expressing CHT LV-AA mutant; choline added at its EC20 | activation, % at 10 µM;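 active means primary screen active, with duplicate mean activation above negative control mean plus 3 SD, cut at about 11% in these data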
HEK293 MP dye – membrane potential response in parental HEK293 cells, counter-screen for CHT activator project, cell-based, membrane potential dye | membrane potential dye fluorescence (FDSS); measured after EC20 choline addition | shares compounds with CHT allo act | 2,500 compounds, 62% hits | AID 623908, 2012 | ratio readout change at 10 µM, hits read low;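 active means duplicate-averaged ratio beyond 3 SD from buffer wells, up or down, though filed actives are nearly all decreases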
Active calls of the source: *; i = inactive; · = not tested or not shown.

SMILES | CHT allo act | CHT inh | EP2 antag | EP2 modulator | CHT act confirm | HEK293 MP dye
Cc1sc(NC(C)(C)C)nc1-c1ccc2c(c1)CCN2C(=O)C1CC1 | · | · | 7 | -17 | · | ·
O=C(CN1CCC(O)(c2ccccn2)CC1)Nc1ccccc1F | · | · | · | -48 | · | ·
CCOC(=O)c1c(C)[n+](-c2ccc(C)cc2)c(CC)c2cc(OC)c(OC)cc12 | i | i | · | · | 49* | -35*
CCCCNC(=O)c1cn(CC)c2ccc(S(=O)(=O)N3CCCC3)cc2c1=O | i | i | · | · | · | ·
Cc1ccc(S(=O)(=O)N2[C@@H](c3cccc(Cl)c3)C(C(=O)O)=CC[C@H]2c2ccc(Cl)cc2)cc1 | i | i | · | · | · | ·
Cc1sc2cc(-c3cccc([N+](=O)[O-])c3)c(-c3cccc([N+](=O)[O-])c3)c[n+]2c1C | 8.4* | i | 20 | 13 | 56* | -88*
O=[N+]([O-])c1ccc(N/N=C/C=C/c2ccco2)cc1 | 8.1* | i | · | · | 12* | i
O=[N+]([O-])c1cccc(-c2nc(-c3ccncc3)no2)c1 | 7.1* | i | · | -40 | 44* | -43*
COc1ccc(CN2CCN(C(=O)c3ccccc3OC)CC2)cc1OC | · | · | 3 | -17 | · | ·
CC1(C)CC(C(CCN(Cc2ccccc2)C(=O)c2ccco2)c2ccc(F)cc2)CCO1 (stereo unspecified) | 9.7* | i | 2 | 42 | 56* | i
CCC(C)c1ccccc1N1CC(C(=O)Nc2ccccc2N2CCCC2)CC1=O (stereo unspecified) | i | i | · | · | 29* | i
COn1c(C)c(C(C)=O)c2c3nonc3ccc21 | i | i | 10 | -6 | · | ·
CC1Cc2cc(S(=O)(=O)N3CCN(c4ccccc4F)CC3)ccc2N1C(=O)C1CC1 (stereo unspecified) | 7.5* | i | · | · | 20* | i
CCOC(=O)c1c(C)[nH]c(C)c1C(=O)COC(=O)/C=C/c1cccc(Cl)c1 | i | i | 10 | -41 | · | ·
CCOC(=O)c1c(C)n(C)c2ccc(O)c(CN3CCN(C)CC3)c12 | i | i | 19 | -11 | · | ·
CCCN1C2=NCCN2c2cc(C)c(C)cc21 | 8.3* | i | 17 | 7 | 42* | -46*
Cc1c(CCOC(=O)c2ccc([N+](=O)[O-])cc2)sc[n+]1CC(=O)c1ccccc1 | 7.1* | i | 7 | -35 | 58* | -52*
COc1cccc(C(c2nnnn2Cc2ccco2)N2CCN(c3cccc(C)c3C)CC2)c1OC (stereo unspecified) | 7.1* | i | 8 | 36 | 20* | i
Cc1nn(-c2ccccc2)c(C)c1/C=N/n1c(-c2ccc(Cl)cc2)n[nH]c1=S | i | i | 4 | -2 | 8 | i
Cc1cccnc1C1(O)CCN(C(=O)Cc2c(F)cccc2Cl)CC1 | · | · | · | 12 | · | ·
CN1CCN(c2nc(C#N)cc(-c3ccccc3)n2)CC1 | i | i | 8 | 6 | 23* | -23*
O=C(NCC(c1ccco1)N1CCc2ccccc2C1)c1cccc(F)c1 (stereo unspecified) | i | i | · | · | 11* | i
COCCNc1c(-c2ccc(N)cc2)nc2ccc(C)cn12 | · | · | 15 | -55 | · | ·
Cn1c(=O)c(=O)n(C)c2cc([N+](=O)[O-])c(N3CCOCC3)cc21 | 6.5* | i | · | · | 66* | -61*
COc1cccc2cc(C(=O)N(Cc3ccc(F)cc3)CC3CCCO3)c(=O)oc12 (stereo unspecified) | · | · | 19 | -2 | · | ·
SMILES | CHT allo act | CHT inh | EP2 antag | EP2 modulator | CHT act confirm | HEK293 MP dye
COc1ccc(C(=O)CNC2=NCCC2)cc1 | 8.2* | i | 5 | 12 | 57* | -47*
CC#CC(=O)N1CCCC(C(=O)c2ccc(SC)cc2)C1 (stereo unspecified) | i | i | · | · | · | ·
COc1ccc(N2CCN(C(=O)Cn3nc(C)n4c(cc5ccsc54)c3=O)CC2)cc1 | · | · | · | -18 | · | ·
COc1ccc(OC)c2c(C)cc(N3CCCN(C)CC3)nc12 | 8* | i | 13 | -29 | 46* | -74*
C=CCSc1nc(O)c(CC)c(=O)n1C(C)CC (stereo unspecified) | i | i | 7 | 22 | · | ·
Cc1c(C(=O)Nc2ccncc2)sc2nc(-c3ccccc3)cn12 | i | i | 27 | 14 | 30* | -32*
Cc1nc2ccccc2n1C1CCN(CC(=O)Nc2ccc(Br)cc2)CC1 | · | · | 12 | -58 | · | ·

Screening data deposited in PubChem BioAssay by several laboratories.
